Data taken from PubChem BioAssay (EPA / NIEHS).
Active and inactive are the calls of the source. The calls were made as follows: active = hit-call score of the fitted dose curve at least 0.9, where 1 is the maximum; inactive = score below 0.9.

Columns and labels:
[1] = read-out: Tissue Factor, F3 (gene 2152); experiment: BSK_CASM3C_TissueFactor: BioMAP Diversity Plus: CASM3C Assay for Tissue Factor Biomarker Activity (AID 2283052); settings: primary human coronary artery smooth muscle cells; actives raise or lower the signal;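 also: cell surface tissue factor protein level read by ELISA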
[2] = read-out: Interferon-gamma inducible Protein 10 (IP10), CXCL10 (gene 3627); experiment: BSK_hDFCGF_IP10: BioMAP Diversity Plus: hDFCGF Assay for Interferon-gamma inducible Protein 10 (IP10) Biomarker Activity (AID 2283053); settings: primary human foreskin fibroblasts; actives raise or lower the signal
How it was run: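 Primary human foreskin fibroblasts exposed to chemicals for 24 h. IP-10 measured by ELISA; changes fitted bidirectionally against DMSO baseline.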

[3] = read-out: Urokinase-type plasminogen activator receptor (uPAR), PLAUR (gene 5329); experiment: BSK_CASM3C_uPAR: BioMAP Diversity Plus: CASM3C Assay for Urokinase-type plasminogen activator receptor (uPAR) Biomarker Activity (AID 2283054); settings: primary human coronary artery smooth muscle cells; actives raise or lower the signal;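 also: cell-surface uPAR protein level quantified by ELISA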
[4] = read-out: Vascular cell adhesion molecule 1 (VCAM1), VCAM1 (gene 7412); experiment: BSK_CASM3C_VCAM1: BioMAP Diversity Plus: CASM3C Assay for Vascular cell adhesion molecule 1 (VCAM1) Biomarker Activity (AID 2283055); settings: primary human coronary artery smooth muscle cells; actives raise or lower the signal;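 also: VCAM-1 protein level quantified by ELISA on the cells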
[5] = read-out: Collagen III, COL3A1 (gene 1281); experiment: BSK_hDFCGF_CollagenIII: BioMAP Diversity Plus: hDFCGF Assay for Collagen III Biomarker Activity (AID 2283056); settings: primary human foreskin fibroblasts; actives raise or lower the signal
How it was run: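 Response relative to DMSO, fitted in both directions, reflects ELISA-measured collagen III in human primary skin fibroblasts 24 h after compound addition.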

[6] = read-out: Epidermal growth factor receptor (EGFR), EGFR (gene 1956); experiment: BSK_hDFCGF_EGFR: BioMAP Diversity Plus: hDFCGF Assay for Epidermal growth factor receptor (EGFR) Biomarker Activity (AID 2283057); settings: primary human foreskin fibroblasts; actives raise or lower the signal
How it was run: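 Primary human foreskin fibroblasts (hDFCGF system), sampled 24 h after dosing; EGFR quantified by ELISA. Bidirectional fit relative to DMSO baseline; SRB total-protein staining in parallel cultures for cytotoxicity.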

[7] = read-out: Interleukin-8 (IL8), CXCL8 (gene 3576); experiment: BSK_hDFCGF_IL8: BioMAP Diversity Plus: hDFCGF Assay for Interleukin-8 (IL8) Biomarker Activity (AID 2283058); settings: primary human foreskin fibroblasts; actives raise or lower the signal
How it was run: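 Fibroblast monolayers (human foreskin, hDFCGF) received test chemical for 24 h before ELISA detection of IL-8; either increases or decreases relative to DMSO count as activity.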

[8] = BSK_hDFCGF_Proliferation: Cell Proliferation Assessment in the BioMAP Diversity Plus: hDFCGF Assay (AID 2283059); settings: primary human foreskin fibroblasts;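 also: curves fitted for both rise and fall of signal versus DMSO baseline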
How it was run: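 Primary human foreskin fibroblasts, sub-confluent; […]; 10% TCA fix, 0.1% SRB stain, A560 total protein. Gain/loss fitted bidirectionally vs DMSO control.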

[9] = read-out: Macrophage colony-stimulating factor (MCSF), CSF1 (gene 1435); experiment: BSK_hDFCGF_MCSF: BioMAP Diversity Plus: hDFCGF Assay for Macrophage colony-stimulating factor (MCSF) Biomarker Activity (AID 2283060); settings: primary human foreskin fibroblasts; actives raise or lower the signal
How it was run: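 fibroblasts (human foreskin, primary), 24 h post-dose; M-CSF by ELISA; bidirectional fit, DMSO = baseline.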

[10] = BSK_hDFCGF_SRB: Viability Assessment in the BioMAP Diversity Plus: hDFCGF Assay (AID 2283061); settings: primary human foreskin fibroblasts;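 also: cells exposed to compound for 24 h before the read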
How it was run: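 SRB-based viability read on primary human skin fibroblasts at 24 h: TCA fixation, 0.1% dye, 560 nm. Gain or loss of signal is fitted against the DMSO negative control.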

[11] = read-out: TIMP metallopeptidase inhibitor 1 (TIMP1), TIMP1 (gene 7076); experiment: BSK_hDFCGF_TIMP1: BioMAP Diversity Plus: hDFCGF Assay for TIMP metallopeptidase inhibitor 1 (TIMP1) Biomarker Activity (AID 2283062); settings: primary human foreskin fibroblasts; actives raise or lower the signal
How it was run: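 Bidirectional curve fitting against DMSO baseline yielded this endpoint, based on ELISA detection of TIMP-1 in primary human foreskin fibroblasts exposed to compound for 24 h.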

[12] = read-out: Monokine induced gamma interferon (MIG), CXCL9 (gene 4283); experiment: BSK_hDFCGF_MIG: BioMAP Diversity Plus: hDFCGF Assay for Monokine induced gamma interferon (MIG) Biomarker Activity (AID 2283063); settings: primary human foreskin fibroblasts; actives raise or lower the signal
How it was run: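 Endpoint derived by bidirectional fitting relative to DMSO; MIG quantified via ELISA in primary human foreskin fibroblasts harvested 24 h after dosing.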

[13] = read-out: Matrix Metallopeptidase 1 (MMP1), MMP1 (gene 4312); experiment: BSK_hDFCGF_MMP1: BioMAP Diversity Plus: hDFCGF Assay for Matrix Metallopeptidase 1 (MMP1) Biomarker Activity (AID 2283064); settings: primary human foreskin fibroblasts; actives raise or lower the signal
How it was run: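 Primary human foreskin fibroblasts exposed to chemicals for 24 h; MMP1 measured by ELISA. Cytotoxicity tracked by SRB staining in parallel cultures; bidirectional fit relative to DMSO.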

[14] = read-out: Vascular cell adhesion molecule 1 (VCAM1), VCAM1 (gene 7412); experiment: BSK_hDFCGF_VCAM1: BioMAP Diversity Plus: hDFCGF Assay for Vascular cell adhesion molecule 1 (VCAM1) Biomarker Activity (AID 2283065); settings: primary human foreskin fibroblasts; actives raise or lower the signal
How it was run: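 Measured after 24 h chemical treatment of primary human skin fibroblasts, VCAM-1 was detected by ELISA and concentration-response analysed in both directions versus DMSO vehicle.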

[15] = read-out: Plasminogen activator inhibitor-1 (PAI1), SERPINE1 (gene 5054); experiment: BSK_hDFCGF_PAI1: BioMAP Diversity Plus: hDFCGF Assay for Plasminogen activator inhibitor-1 (PAI1) Biomarker Activity (AID 2283066); settings: primary human foreskin fibroblasts; actives raise or lower the signal
How it was run: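 Human foreskin fibroblast primary cells, 24 h chemical exposure; PAI-1 measured by ELISA. Bidirectional fitting relative to DMSO; parallel cultures stained with SRB for total protein to flag overt cytotoxicity.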

[16] = read-out: Intercellular Adhesion Molecule 1 (ICAM1), ICAM1 (gene 3383); experiment: BSK_KF3CT_ICAM1: BioMAP Diversity Plus: KF3CT Assay for Intercellular Adhesion Molecule 1 (ICAM1) Biomarker Activity (AID 2283067); settings: primary human keratinocytes with fibroblasts; actives raise or lower the signal
How it was run: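 Bidirectional curve fitting against a DMSO baseline was applied to ICAM-1 ELISA signal from primary human skin co-cultures harvested 24 h after treatment, with SRB staining of parallel wells for overt cytotoxicity.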

[17] = read-out: Interferon-gamma inducible Protein 10 (IP10), CXCL10 (gene 3627); experiment: BSK_KF3CT_IP10: BioMAP Diversity Plus: KF3CT Assay for Interferon-gamma inducible Protein 10 (IP10) Biomarker Activity (AID 2283068); settings: primary human keratinocytes with fibroblasts; actives raise or lower the signal
How it was run: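 In a primary skin co-culture of keratinocytes and fibroblasts, IP-10 is quantified by ELISA at 24 h after dosing. SRB staining of parallel wells monitors overt toxicity. Curves are fitted both directions against DMSO.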

[18] = BSK_KF3CT_SRB: Viability Assessment in the BioMAP Diversity Plus: KF3CT Assay (AID 2283069); settings: primary human keratinocytes with fibroblasts;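 also: total protein by sulforhodamine B staining as a cytotoxicity measure; fitted for both signal gain and loss against DMSO baseline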
How it was run: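 Human keratinocyte and foreskin fibroblast co-culture exposed to chemical for 24 h. Total protein measured in parallel cultures by 0.1% sulforhodamine B staining after 10% TCA fixation, read at 560 nm; bidirectional fit relative to DMSO.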

[19] = read-out: Interleukin-1 alpha (IL1a), IL1A (gene 3552); experiment: BSK_KF3CT_IL1a: BioMAP Diversity Plus: KF3CT Assay for Interleukin-1 alpha (IL1a) Biomarker Activity (AID 2283070); settings: primary human keratinocytes with fibroblasts; actives raise or lower the signal
How it was run: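 Primary human keratinocyte plus foreskin fibroblast co-culture, dosed and measured at 24 h in 96-well plates. IL-1a level quantified by ELISA; bidirectional fit relative to DMSO.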

[20] = read-out: TIMP metallopeptidase inhibitor 2 (TIMP2), TIMP2 (gene 7077); experiment: BSK_KF3CT_TIMP2: BioMAP Diversity Plus: KF3CT Assay for TIMP metallopeptidase inhibitor 2 (TIMP2) Biomarker Activity (AID 2283071); settings: primary human keratinocytes with fibroblasts; actives raise or lower the signal
How it was run: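 Co-culture of human primary keratinocytes and foreskin fibroblasts, measured 24 h after chemical dosing. TIMP-2 quantified by ELISA and fitted in both directions relative to DMSO. Cytotoxicity checked in parallel cultures by SRB total-protein staining.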

Measured: AC50

CCCCc1nc2cccnc2n1Cc1ccc(-c2ccccc2-c2nnn[nH]2)cc1
active: [2] 32 µM | [8] 18.7 µM | [17] 29.7 µM
not listed: [20]
inactive: all other assays above

OCC(O)CO
inactive: all assays above

CCCC(=O)O
not listed: [11] | [20]
inactive: all other assays above

CC1(C)C(=O)NC(=O)N1CO
inactive: all assays above

O=C(Oc1ccccc1)c1cccc(C(=O)Oc2ccccc2)c1
not listed: [11] | [20]
inactive: all other assays above

CC1=C(C)S(=O)(=O)CCS1(=O)=O
not listed: [11] | [20]
inactive: all other assays above

CSc1ccc(Oc2ccc(S(N)(=O)=O)cc2CN(C)C)cc1C
active: [8] 20 µM
not listed: [11] | [20]
inactive: all other assays above

Nc1nc(=S)c2[nH]cnc2[nH]1
active: [5] 26.1 µM | [8] 14 µM | [13] 24.8 µM
not listed: [14] | [20]
inactive: all other assays above

CC(=O)[C@@]1(O)CC[C@H]2[C@@H]3CCC4=CC(=O)CC[C@]4(C)[C@H]3CC[C@@]21C
inactive: all assays above

O=NO
inactive: all assays above

O=C1O[C@H]([C@H](O)CO)C(O)=C1O
inactive: all assays above

CCCCC(CC)COP(=O)(OCC(CC)CCCC)OCC(CC)CCCC (stereo not drawn)
active: [8] 7.49 µM
inactive: all other assays above

CC(C)OC(=O)C(C)(C)Oc1ccc(C(=O)c2ccc(Cl)cc2)cc1
active: [2] 12.9 µM | [3] 5.38 µM | [4] 5 µM | [5] 8.9 µM | [8] 26.4 µM | [15] 3.97 µM
not listed: [17]
inactive: all other assays above

COc1ccc(C(=O)Nc2nc3ccccc3c(NCc3ccccc3)c2C#N)cc1
active: [5] 2.8 µM | [8] 5.53 µM
inactive: all other assays above
